The panel holds about 79,000 compounds, 15% with a hit somewhere; the sample as a whole holds those more often. Values without a mark were called inactive. Calls of active or inactive are those of the source. Rule as the data show it: active = growth inhibition above about 70%; inactive = the rest.
Tests used:
[1] = NCI Yeast Anticancer Drug Screen. Data for the rad50 strain (AID 155);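 also: 0% = growth of vehicle-only cultures of the same strain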; details: S. cerevisiae rad50 strain growth inhibition, active compounds read high
Method in brief: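 Growth of the mutant yeast was measured after compound exposure and referenced to vehicle-treated cultures.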

[2] = NCI Yeast Anticancer Drug Screen. Data for the mec2-1 strain (AID 157); details: S. cerevisiae mec2-1 strain, active compounds read high
Method in brief: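 Test agents were screened against the mec2-1 yeast strain, with defined DNA repair or cell cycle alteration. Growth was scored as inhibition against vehicle-only controls.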

[3] = NCI Yeast Anticancer Drug Screen. Data for the sgs1 mgt1 strain (AID 161);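 also: 0% = growth of cultures given vehicle only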; details: S. cerevisiae sgs1 mgt1 strain, active compounds read high
Method in brief: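 Test agents were incubated with a DNA-repair-mutant yeast strain. Growth was then read and compared against vehicle-treated controls.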

[4] = NCI Yeast Anticancer Drug Screen. Data for the cln2 rad14 strain (AID 165);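 also: 0% = growth equal to vehicle treated cultures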; details: S. cerevisiae cln2 rad14 strain, active compounds read high
Method in brief: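 Growth of compound-exposed yeast (cln2 rad14 genotype) measured and expressed as inhibition relative to vehicle.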

[5] = NCI Yeast Anticancer Drug Screen. Data for the bub3 strain (AID 167); details: S. cerevisiae bub3 mutant strain, active compounds read high
Method in brief: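 Whole-cell yeast assay. The mutant strain was incubated with compounds, and growth inhibition was determined by comparison with vehicle-treated cells.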

[6] = NCI Yeast Anticancer Drug Screen. Data for the mlh1 rad18 strain (AID 175); details: S. cerevisiae mlh1 rad18 strain growth inhibition, active compounds read high
Method in brief: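 In this whole-cell yeast screen, a strain with altered DNA damage repair is challenged with compound, and its growth is measured against matched vehicle-treated controls.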

[7] = at 5.0 µM (retest, dose inferred, filed as 0.5)
[8] = at 50.0 µM (retest, dose inferred, filed as 5.0)

Row | Structure (SMILES) | growth inhibition [1, 7] | growth inhibition [1, 8] | growth inhibition ([1]; at 50.0 µM) | growth inhibition [2, 7] | growth inhibition [2, 8] | growth inhibition ([2]; at 50.0 µM) | growth inhibition [3, 7] | growth inhibition [3, 8] | growth inhibition ([3]; at 50.0 µM) | growth inhibition [4, 7] | growth inhibition [4, 8] | growth inhibition ([4]; at 50.0 µM) | growth inhibition [5, 7] | growth inhibition [5, 8] | growth inhibition ([5]; at 50.0 µM) | growth inhibition [6, 7] | growth inhibition [6, 8] | growth inhibition ([6]; at 50.0 µM)
1 | CCCCOC(=O)c1n[nH]c(C)c1N=NN(C)C | 43% | 99% (active) | 99% (active) | 96% (active) | 99% (active) | 99% (active) | 95% (active) | 99% (active) | 99.2% (active) | 95% (active) | 99% (active) | 99.4% (active) | 84% (active) | 99% (active) | 99.2% (active) | 80% (active) | 99% (active) | 99.2% (active)
2 | CCOc1c(N=Nc2ccccc2Cl)c(-c2ccccc2)nn1C(=S)S | -1% | 20% | 52.7% | -4% | 24% | 57.6% | -2% | -70% | 28.8% | -7% | 27% | 48.5% | 3% | 64% | 78.5% (active) | -2% | 31% | 42.9%
3 | O=C1OC(=O)c2ccc(S)c3cccc1c23 | -35% | 95% (active) | 81.8% (active) | -25% | 85% (active) | 61.2% | -53% | 86% (active) | 38.6% | -42% | 68% | 36.7% | -32% | 90% (active) | 88.8% (active) | -80% | 95% (active) | 76% (active)
4 | Cc1ccccc1-n1c(N)c(-c2nc3ccccc3[nH]2)sc1=S | 36% | 45% | 81.2% (active) | 22% | 50% | 70.7% (active) | 42% | 57% | 68.2% | 37% | 44% | 70.4% (active) | 41% | 55% | 83.1% (active) | 42% | 61% | 80.2% (active)
5 | CS[C@H]1CC[C@H]2[C@@H]3CCc4cc(O)ccc4[C@H]3CC[C@]12C | 0% | 73% (active) | 71.6% (active) | 2% | 66% | 61.8% | 0% | 71% (active) | 63.4% | 7% | 85% (active) | 87.6% (active) | 12% | 81% (active) | 82.8% (active) | -8% | 75% (active) | 85.8% (active)
6 | CCCC/C(=C\c1cc(Cl)c(O)c(Cl)c1)C(=O)O | 4% | 79% (active) | 59.5% | 2% | 79% (active) | 70.8% (active) | 2% | 82% (active) | 71.8% (active) | -5% | 76% (active) | 72.4% (active) | 1% | 79% (active) | 56% | -16% | 85% (active) | 87.5% (active)
7 | COC(=O)CNC(=O)C(F)(F)F | -160% | -152% | 81.8% (active) | -47% | -49% | 68.1% | -61% | -58% | 71.7% (active) | -61% | -66% | 75.6% (active) | -65% | -73% | 59.1% | -141% | -111% | 80.5% (active)
8 | O=c1[nH]c(Cc2ccccc2)nc2c1sc1nc3ccccc3n12 | 36% | 86% (active) | 25.2% | 9% | 56% | -1.95% | 19% | 92% (active) | -34.2% | 28% | 81% (active) | -2.85% | 8% | 89% (active) | -33.4% | 18% | 83% (active) | -7.45%
9 | CC#CC#C/C=C1/C=CC(=O)O1 | 2% | 80% (active) | 27.4% | 3% | 66% | 33.5% | 1% | 62% | 42.2% | -1% | 26% | -16.8% | 3% | 59% | 13.5% | 0% | 84% (active) | 75% (active)
10 | CC1C2CC(C(S(=O)(=O)N3CCOCC3)/C2=N\O)C1(C)C (configuration not stated) | -4% | -14% | 88.2% (active) | -12% | -31% | 92.2% (active) | -4% | -4% | 86.5% (active) | -20% | 20% | 89.2% (active) | 0% | -19% | 89.9% (active) | 16% | -18% | 83.2% (active)
11 | Cn1ncc2c(Nc3ccccc3)nc(Nc3ccccc3)nc21 | -1% | 7% | 54.1% | -5% | -33% | 54.1% | -1% | 8% | 56.5% | 5% | 0% | 44.5% | -1% | -17% | 72.5% (active) | 5% | 15% | 80.4% (active)
12 | CCOC(=O)N1C2C=CC(=O)C(C=C2)N1C(=O)OCC (configuration not stated) | -1% | 43% | 72.8% (active) | -9% | 61% | 85.5% (active) | 1% | 73% (active) | 85.1% (active) | 7% | 30% | 67.8% | 1% | 61% | 86.7% (active) | 18% | 85% (active) | 94.3% (active)
13 | Cc1ccc2c(-c3ccccc3)c3ccccc3cc2c1C | 6% | 3% | 46.1% | 13% | 20% | 16.9% | 8% | 18% | 27.6% | -4% | -11% | 14.5% | -5% | -16% | 37.6% | -3% | 2% | 53.4%
14 | CCOC(=O)CC1=NC(=Nc2ccc(Cl)c(Cl)c2)SC1 | 0% | 95% (active) | 96.2% (active) | -3% | 98% (active) | 99% (active) | 0% | 98% (active) | 99.1% (active) | -5% | 94% (active) | 96.6% (active) | 4% | 98% (active) | 97.7% (active) | -2% | 98% (active) | 98.3% (active)
15 | O=C(O)CCC(c1ccccc1)(c1ccccc1)c1ccccc1 | 66% | 99% (active) | 99.5% (active) | 53% | 100% (active) | 99.7% (active) | 54% | 99% (active) | 98.9% (active) | -59% | 99% (active) | 99% (active) | 80% (active) | -50% | 99.5% (active) | 64% | 99% (active) | 99.2% (active)
16 | O=C(CC(C(=O)O)c1c[nH]c2ccccc12)c1ccccc1 (configuration not stated) | -2% | -2% | 45.4% | -3% | 7% | -18.6% | -5% | 0% | 56.8% | -5% | -63% | -16.6% | -1% | 7% | 93.8% (active) | -4% | 1% | -0.1%
17 | CC1=C(C(=O)Nc2ccccc2)C(c2cccc3ccccc23)C(C(=O)Nc2ccccc2)=C(C)N1 | -2% | 53% | 71% (active) | -17% | 51% | 91% (active) | 0% | 41% | 48.6% | -2% | 64% | 64.3% | -7% | 53% | 89% (active) | -4% | 53% | 58.7%
18 | O=C(CC(=O)c1ccccc1)CC(=O)c1ccccc1 | 31% | 81% (active) | 87.7% (active) | 24% | 85% (active) | 68.5% | 38% | 85% (active) | 74.7% (active) | 31% | 55% | 65.9% | 44% | 95% (active) | 88.7% (active) | 38% | 95% (active) | 84% (active)
19 | Cc1ccc2cccc(N)c2c1 | 1% | 2% | -12.4% | 3% | 9% | -2.2% | 2% | 4% | -21.8% | 1% | -9% | 46.4% | 8% | 12% | -5.15% | 2% | 8% | 44.9%

Reference: PubChem BioAssay (NCI)
